In PubChem BioAssay AID1845226 (National Center for Advancing Translational Sciences (NCATS), 2023):
Inconclusive results are not listed. A number with no mark means an inactive call. Active and inactive are the calls of the source. Calls follow the shape of the dose curve; as a rule, active = well fitted inhibition curve with a large enough effect; inconclusive = small, poorly fitted or top-dose-only effect; inactive = no such curve, though single readings can be large or run the other way.

Assay: Confirmatory fluorescence-based thiol-reactive (MSTI) qHTS assay for identification of artifact compounds
Conditions: MSTI thiol-reactivity probe, 1 h; series mostly up to 39.2 µM; activity change, negative = inhibition: at the top concentration
Procedure, shortened: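 Probe solution (4 uM MSTI, 2% DMSO/PBS, pH 7.4) is dispensed, then compounds are pinned. Plates incubate for 1 h at room temperature, light-protected, before fluorescence is read at 525/598 nm.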
Potency is read from the fitted curve at half-maximal effect.

Row | SMILES | activity change, negative = inhibition [%] | Potency
1 | COc1ccc(NC(=O)Nc2cccc(-c3noc(C)n3)c2)cc1 | 61.9 | 
2 | COc1ccc(CNC(=O)c2nnn(CC(=O)Nc3cc(C)cc(C)c3)c2N)cc1 | 234 | 
3 | CC(C)c1cnc2c(c1SCC(=O)Nc1cccc([N+](=O)[O-])c1)c(=O)n(C)c(=O)n2C | 8.16 | 
4 | Cc1cc(OC(=O)c2c(C)cc(O)cc2O)cc(O)c1C(=O)O | 2.87 | 
5 | COc1ccc(C2=NN(CCC(=O)NCCc3ccccc3)C(=O)CC2)cc1 | 54.8 | 
6 | Cc1ccc(CN(Cc2ccco2)C(=O)COc2ccc(Cl)cc2Cl)cc1 | 35.2 | 
7 | COc1cccc(CN2CCCN(Cc3ccc(F)cc3)S2(=O)=O)c1 | 74.8 | 
8 | CCOc1ccc(NC(=O)CSc2nnc3scc(-c4ccccc4)n23)cc1 | 166 | 
9 | CCOC(=O)c1sc2cccc(F)c2c1S(=O)(=O)NCc1ccccc1Cl | 64.2 | 
10 | COc1ccccc1N1CCN(S(=O)(=O)c2c(C)nc3sc(C)c(C)n3c2=O)CC1 | 23.2 | 
11 | Fc1ccc(-c2cc(-c3ccc(F)cc3)c3c(n2)-c2cc(F)ccc2OC3)cc1 | 153 | 
12 | CCOC(=O)C1CCN(c2nc3ccccc3nc2Cl)CC1 | 118 | 
13 | O=C1CCCc2[nH]c(=O)c(-c3nc(-c4cccc([N+](=O)[O-])c4)cs3)cc21 |  | 3.86 µM (active)
14 | CC[C@H]1OC(=O)[C@H](C)[C@@H](O[C@H]2C[C@@](C)(OC)[C@@H](O)[C@H](C)O2)[C@H](C)[C@@H](O[C@@H]2O[C@H](C)C[C@H](N(C)C)[C@H]2O)[C@](C)(O)C[C@@H](C)C(=O)[C@H](C)[C@@H](O)[C@]1(C)O | 30.9 | 
15 | O=S(=O)(O)c1ccc(N=Nc2c(O)ccc3cc(S(=O)(=O)O)ccc23)cc1 |  | 6.12 µM (active)
16 | CCc1ccc2c(O)c3c(cc2c1C(=O)OC)C(=O)c1c(O)ccc(O)c1C3=O |  | 0.386 µM (active)
17 | COc1ccc(N2C(=O)NC(NS(=O)(=O)c3ccc(Cl)cc3)(C(F)(F)F)C2=O)cc1 (configuration not stated) | 4.2 | 
